# Measurements published in PubChem BioAssay.
# Results filed as inconclusive are left out. Activity calls are given as the source filed them.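 Rule for the calls, unless noted: active = percent response above 42, roughly 3 SD of non-fluorescent test compounds; inactive = the rest.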
# Legend:
# [1] = yeast TOR pathway RPL19A-GFP modulators, primary screen, cell-based, S. cerevisiae, multiplex flow cytometry (AID 1862; in the data active = percent of DMSO control GFP below about 86%;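 note: lower values mimic rapamycin by blocking the RPL19A rise seen in DMSO cells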); conditions: S. cerevisiae RPL19A-GFP strain, flow cytometry fluorescence, 3 h; at 10 µM; stronger effect = lower value
# [2] = modulators of MEP2-GFP levels in yeast, primary screen, S. cerevisiae, multiplex flow cytometry (AID 1867;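 active = GFP response, as percent of the DMSO control, above the screen-wide mean plus 3 SD, about 139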;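 note: median GFP channel fluorescence of barcode-gated MEP2-GFP cells measured by flow cytometry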); conditions: S. cerevisiae MEP2-GFP strain, 3 h, at 10 µM, stronger effect = higher value, 100% means same as DMSO wells
# [3] = modulators of CIT2-GFP expression in yeast, primary screen, S. cerevisiae, GFP fusion, multiplex flow cytometry (AID 1870;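 active = percent response above a set limit, the screen-wide mean plus 3 SD, cut at about 130% in these data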;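 note: barcoded CIT2-GFP strain pooled with four other GFP strains with rapamycin as positive control; median GFP fluorescence per well over plate mean of DMSO wells so 100% = DMSO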); conditions: 3 h, at 10 µM, stronger effect = higher value
# [4] = modulators of LAP4-GFP expression in yeast, primary screen, S. cerevisiae, multiplex flow cytometry (AID 1873;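 active = GFP signal, as percent of the solvent control, above the screen mean plus 3 SD, about 149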); conditions: 3 h, at 10 µM, stronger effect = higher value
# [5] = modulators of AGP1-GFP expression in yeast TOR pathway, primary screen, cell-based, multiplex flow cytometry, S. cerevisiae (AID 1887;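 active = GFP signal above the screen-wide mean plus 3 SD, that is over about 124.5% of the solvent control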;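 note: AGP1-GFP fusion strain of S. cerevisiae within a five-strain barcoded multiplex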); conditions: 3 h, at 10 µM, stronger effect = higher value
# [6] = inhibitors of CD8+ T cell-vesicle binding, pilot screen, LFA-1/ICAM-1 modulator project, MLPCN validation set, flow cytometry (AID 2523;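 active = response below a set limit, under 55% cells CD8-positive and vesicle-bound, and CD8 cells' 90th-percentile brightness under 279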;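 for vesicle binding response: mean PE anti-B7-1 fluorescence of CD8+ cells relative to row control; 100% = QL9-loaded vesicles with DMSO vehicle in the same plate row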); conditions: 2C mouse CD8+ T cells, at 7 µM, stronger effect = lower value; double positive events: measured here: CD8+/vesicle+ event percentage
# [7] = biological target: Integrin beta-1 (Homo sapiens) + Integrin alpha-4 (Homo sapiens) (UniProt P13612+P05556); test: inhibition of HUTS-21 binding to VLA-4, pilot screen, VLA-4 allosteric modulator project, U937 cells, HUTS-21 mAb, flow cytometry, validation set (AID 2674;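 active = inhibition above 50%, about 3 SD of the validation set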;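 note: antibody binding induced by the VLA-4 ligand LDV present at three times its Kd; 0% = LDV ligand with antibody and no compound and 100% = antibody without LDV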); conditions: HUTS-21 LIBS mAb binding, at 6.7 µM, stronger effect = higher value, binding induced by LDV ligand
# [8] = superoxide lowering in aged yeast cells, pilot screen, validation compound set (AID 2706;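 active = superoxide response below 65% of plate, a cut near 3 SD across the whole screen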;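 note: yeast exposed to compound for one week at 30 degrees C before staining; 100% = mean of all compound wells on the same plate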); conditions: S. cerevisiae aging, superoxide DHE fluorescence; at 10 µM; stronger effect = lower value
# [9] = biological target: Beta-adrenergic receptor kinase 1 (Homo sapiens) (UniProt P25098); test: GRK2 binders displacing RNA aptamer, biochemical, validation, human GRK2, bead flow cytometry (AID 488806;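 active = aptamer binding inhibition above 30%, about 3 SD of noise from non-fluorescent compounds; inactive = inhibition at or below 30%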); conditions: bead-bound GRK2, FAM-aptamer displacement, at 10 µM, stronger effect = higher value
# [10] = biological target: Beta-2 adrenergic receptor (Homo sapiens) (UniProt P07550); test: beta2AR agonists driving receptor internalization, pilot screen, cell-based, FAP fluorogen, flow cytometry, validation set (AID 504459); conditions: Am2.2-beta2AR cells, FAP surface receptor flow cytometry; at 10 µM; stronger effect = higher value;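 note: agonist-driven loss of surface beta2AR via internalization measured by FAP dye flow cytometry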
# [11] = biological target: AP-2 complex subunit beta (Homo sapiens) (UniProt P63010); test: inhibitors of arrestin peptide binding to AP2, pilot screen, biochemical, validation set, GST-AP2 beads, flow cytometry (AID 504541;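 active = inhibition above 54%, about 3 SD of non-fluorescent compounds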;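 note: AP2 carries R879A mutation and is captured from E. coli lysate; bead-bound FITC arrestin peptide fluorescence measuring arrestin peptide binding to AP2; 0% = DMSO wells and 100% = excess unlabeled arrestin peptide control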); conditions: FITC arrestin peptide, at 10 µM, stronger effect = higher value, AP2 beta2 appendage fragment, R879A mutant
# [12] = yeast V-ATPase proton transport modulators, S. cerevisiae, pHLuorin, HTS validation (AID 504600; in the data active = response above about 15%;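 note: plate controls were DMSO for no effect and reference compound for full effect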); conditions: S. cerevisiae pHLuorin cytosolic pH, at 10 µM, stronger effect = higher value
# [13] = test system: anti-desmoglein-3 scFv antibody binding to human DSG3; test: inhibitors of anti-DSG3 scFv binding to DSG3, pilot screen, biochemical, validation compound set, bead-based, flow cytometry (AID 588368;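 active = binding below the plate cutoff, the plate median minus 3 SD, with a reading above zero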;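 note: signal is the median channel fluorescence of bead-bound GFP antibody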); conditions: Protein G beads, DSG3-Fc, scFv-GFP binding, at 10 µM, stronger effect = lower value
# [14] = inhibitors of fungal efflux pumps CDR1, CDR2, MDR1, pilot screen, validation compound set, multiplex, phenotypic (AID 588506;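 active = efflux inhibition above 0.42, the validation set average plus 4 SD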;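 note: Nile Red retained in cells so higher fluorescence means more efflux inhibition; 0 = negative control wells and 1 = enniatin B 25 µM full block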); conditions: S. cerevisiae pump-expressing triplex, Nile Red efflux flow cytometry; at 10 µM; stronger effect = higher value; the pumps come from Candida albicans
# [15] = biological target: ATP-binding cassette sub-family B member 6 (Homo sapiens) (UniProt Q9NP58); test: ABCB6 transporter inhibitors, pilot screen, K562-ABCB6 cells, flow cytometry, validation set (AID 588550;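 active = inhibition above the screen-wide mean plus 3 SD, about 51%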;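 note: 0% = DMSO wells and 100% = benzethonium chloride 70 µM positive control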); conditions: K562-ABCB6 porphyrin accumulation, 1 h, at 10 µM, stronger effect = higher value
# [16] = promoters of myeloid differentiation in arrested cells, primary screen, cell-based, GFP/MAC1 double positive, flow cytometry, validation set (AID 588685;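 active = differentiation response of at least 50%, scaled between solvent and reference control, from cells with both markers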;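 note: compound exposure lasts four days before antibody staining and flow analysis; 0% = DMSO wells and 100% = 5 µM fulvestrant positive control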); conditions: ER-HoxA9 marrow cells, stronger effect = higher value, normalized: vehicle 0, fulvestrant 100
# Sequence of Integrin beta-1 (Homo sapiens) + Integrin alpha-4 (Homo sapiens) (P05556 whole entry, looked up): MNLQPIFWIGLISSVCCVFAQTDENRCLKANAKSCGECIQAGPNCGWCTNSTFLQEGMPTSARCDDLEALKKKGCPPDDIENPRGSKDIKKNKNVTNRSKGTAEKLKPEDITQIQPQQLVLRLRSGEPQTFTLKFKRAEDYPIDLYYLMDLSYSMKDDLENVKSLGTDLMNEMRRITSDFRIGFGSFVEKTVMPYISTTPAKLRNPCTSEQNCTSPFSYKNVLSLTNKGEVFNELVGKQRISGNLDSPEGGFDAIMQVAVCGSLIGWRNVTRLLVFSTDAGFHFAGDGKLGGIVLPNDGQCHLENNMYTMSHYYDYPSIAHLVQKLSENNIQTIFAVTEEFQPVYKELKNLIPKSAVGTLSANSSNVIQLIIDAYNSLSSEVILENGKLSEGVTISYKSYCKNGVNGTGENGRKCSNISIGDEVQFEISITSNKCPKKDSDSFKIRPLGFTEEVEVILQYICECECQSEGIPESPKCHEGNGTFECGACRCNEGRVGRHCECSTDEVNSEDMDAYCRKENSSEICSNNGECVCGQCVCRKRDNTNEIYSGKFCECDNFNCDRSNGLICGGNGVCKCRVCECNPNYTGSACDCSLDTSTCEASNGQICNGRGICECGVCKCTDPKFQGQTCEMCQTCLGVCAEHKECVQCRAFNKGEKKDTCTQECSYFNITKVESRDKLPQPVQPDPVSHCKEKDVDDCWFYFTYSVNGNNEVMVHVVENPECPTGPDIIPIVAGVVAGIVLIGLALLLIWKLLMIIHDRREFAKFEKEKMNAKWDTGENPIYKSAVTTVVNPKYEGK
# Sequence of Integrin beta-1 (Homo sapiens) + Integrin alpha-4 (Homo sapiens) (P13612 whole entry, looked up): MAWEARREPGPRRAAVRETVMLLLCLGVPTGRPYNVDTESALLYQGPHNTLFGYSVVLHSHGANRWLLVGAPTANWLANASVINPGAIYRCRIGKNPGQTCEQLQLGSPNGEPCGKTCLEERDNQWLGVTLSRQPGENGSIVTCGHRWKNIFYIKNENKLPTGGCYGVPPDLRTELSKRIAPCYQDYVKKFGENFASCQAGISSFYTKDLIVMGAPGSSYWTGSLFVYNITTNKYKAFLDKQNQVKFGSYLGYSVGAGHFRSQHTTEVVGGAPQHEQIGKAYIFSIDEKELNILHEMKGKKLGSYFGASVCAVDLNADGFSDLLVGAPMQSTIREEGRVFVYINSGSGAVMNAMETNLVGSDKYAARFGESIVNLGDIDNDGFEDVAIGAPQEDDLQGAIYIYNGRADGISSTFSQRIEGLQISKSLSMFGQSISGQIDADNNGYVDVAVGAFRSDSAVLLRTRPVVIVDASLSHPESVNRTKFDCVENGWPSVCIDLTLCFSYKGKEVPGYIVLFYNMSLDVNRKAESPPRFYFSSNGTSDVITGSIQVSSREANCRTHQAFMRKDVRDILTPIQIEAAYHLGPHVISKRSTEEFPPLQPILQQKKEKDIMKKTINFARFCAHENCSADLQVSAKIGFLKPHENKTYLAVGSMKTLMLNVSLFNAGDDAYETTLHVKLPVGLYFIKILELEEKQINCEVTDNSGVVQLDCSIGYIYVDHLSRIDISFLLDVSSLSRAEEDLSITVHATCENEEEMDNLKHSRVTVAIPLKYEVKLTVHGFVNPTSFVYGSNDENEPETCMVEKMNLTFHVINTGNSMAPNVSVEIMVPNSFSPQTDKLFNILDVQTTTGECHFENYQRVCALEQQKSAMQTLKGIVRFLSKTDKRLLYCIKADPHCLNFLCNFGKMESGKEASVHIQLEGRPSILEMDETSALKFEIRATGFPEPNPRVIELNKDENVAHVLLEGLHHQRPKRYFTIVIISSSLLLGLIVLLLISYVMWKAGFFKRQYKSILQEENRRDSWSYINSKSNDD
# Sequence of Beta-2 adrenergic receptor (Homo sapiens) (P07550 whole entry, looked up): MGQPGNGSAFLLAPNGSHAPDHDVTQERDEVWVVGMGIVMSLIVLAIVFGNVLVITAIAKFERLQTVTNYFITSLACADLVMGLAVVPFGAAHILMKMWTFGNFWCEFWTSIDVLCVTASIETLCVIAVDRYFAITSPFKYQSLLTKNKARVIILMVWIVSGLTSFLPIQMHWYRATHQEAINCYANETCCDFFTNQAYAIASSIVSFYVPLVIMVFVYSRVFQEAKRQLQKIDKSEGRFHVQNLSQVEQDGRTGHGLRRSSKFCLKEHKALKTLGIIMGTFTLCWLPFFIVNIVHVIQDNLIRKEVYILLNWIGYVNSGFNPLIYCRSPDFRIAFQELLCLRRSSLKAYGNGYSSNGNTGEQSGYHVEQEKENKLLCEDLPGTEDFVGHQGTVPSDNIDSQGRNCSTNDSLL
# Sequence of ATP-binding cassette sub-family B member 6 (Homo sapiens) (Q9NP58 whole entry, looked up): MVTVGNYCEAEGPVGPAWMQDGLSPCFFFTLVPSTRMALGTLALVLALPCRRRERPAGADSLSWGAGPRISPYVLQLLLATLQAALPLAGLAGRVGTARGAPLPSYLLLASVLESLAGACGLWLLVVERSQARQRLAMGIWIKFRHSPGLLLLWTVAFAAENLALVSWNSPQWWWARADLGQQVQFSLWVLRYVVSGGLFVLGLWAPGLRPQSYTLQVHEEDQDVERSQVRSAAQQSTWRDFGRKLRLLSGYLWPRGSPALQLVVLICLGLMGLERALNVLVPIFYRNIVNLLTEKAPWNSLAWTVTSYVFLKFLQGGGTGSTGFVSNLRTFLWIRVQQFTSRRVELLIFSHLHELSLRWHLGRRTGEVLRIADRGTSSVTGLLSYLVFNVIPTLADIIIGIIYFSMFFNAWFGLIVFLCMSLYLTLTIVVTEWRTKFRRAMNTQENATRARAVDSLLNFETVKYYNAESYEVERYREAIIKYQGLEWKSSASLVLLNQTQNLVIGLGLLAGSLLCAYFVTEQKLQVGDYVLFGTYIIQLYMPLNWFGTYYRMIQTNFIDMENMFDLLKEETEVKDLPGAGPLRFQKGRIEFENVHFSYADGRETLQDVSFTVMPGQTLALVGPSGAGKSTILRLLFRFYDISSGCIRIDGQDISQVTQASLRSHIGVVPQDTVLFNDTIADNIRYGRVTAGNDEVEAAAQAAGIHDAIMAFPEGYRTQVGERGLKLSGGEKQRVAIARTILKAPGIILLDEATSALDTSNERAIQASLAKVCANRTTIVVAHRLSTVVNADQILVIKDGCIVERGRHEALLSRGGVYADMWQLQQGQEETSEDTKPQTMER
# Sequence of Beta-adrenergic receptor kinase 1 (Homo sapiens) (P25098 whole entry, looked up): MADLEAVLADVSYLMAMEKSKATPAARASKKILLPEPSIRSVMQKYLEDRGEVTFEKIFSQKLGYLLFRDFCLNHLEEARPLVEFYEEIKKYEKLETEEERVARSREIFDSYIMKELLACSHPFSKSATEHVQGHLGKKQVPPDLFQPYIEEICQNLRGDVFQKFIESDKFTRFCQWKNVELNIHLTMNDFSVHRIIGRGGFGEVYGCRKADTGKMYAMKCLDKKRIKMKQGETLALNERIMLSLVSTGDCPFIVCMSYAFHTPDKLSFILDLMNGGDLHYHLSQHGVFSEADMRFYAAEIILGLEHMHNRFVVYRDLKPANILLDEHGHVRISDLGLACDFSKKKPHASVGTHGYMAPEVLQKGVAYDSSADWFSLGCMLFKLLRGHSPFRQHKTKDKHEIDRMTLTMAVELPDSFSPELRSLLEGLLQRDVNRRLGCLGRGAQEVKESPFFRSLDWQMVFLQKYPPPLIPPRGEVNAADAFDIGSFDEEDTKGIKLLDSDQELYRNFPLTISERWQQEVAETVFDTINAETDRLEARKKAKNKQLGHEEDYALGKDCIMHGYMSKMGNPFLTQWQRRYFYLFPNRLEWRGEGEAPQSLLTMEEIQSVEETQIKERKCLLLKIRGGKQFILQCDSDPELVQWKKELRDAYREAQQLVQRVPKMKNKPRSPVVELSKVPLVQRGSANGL
# Sequence of AP-2 complex subunit beta (Homo sapiens) (P63010 whole entry, looked up, the tested form may be a part, one chain of several): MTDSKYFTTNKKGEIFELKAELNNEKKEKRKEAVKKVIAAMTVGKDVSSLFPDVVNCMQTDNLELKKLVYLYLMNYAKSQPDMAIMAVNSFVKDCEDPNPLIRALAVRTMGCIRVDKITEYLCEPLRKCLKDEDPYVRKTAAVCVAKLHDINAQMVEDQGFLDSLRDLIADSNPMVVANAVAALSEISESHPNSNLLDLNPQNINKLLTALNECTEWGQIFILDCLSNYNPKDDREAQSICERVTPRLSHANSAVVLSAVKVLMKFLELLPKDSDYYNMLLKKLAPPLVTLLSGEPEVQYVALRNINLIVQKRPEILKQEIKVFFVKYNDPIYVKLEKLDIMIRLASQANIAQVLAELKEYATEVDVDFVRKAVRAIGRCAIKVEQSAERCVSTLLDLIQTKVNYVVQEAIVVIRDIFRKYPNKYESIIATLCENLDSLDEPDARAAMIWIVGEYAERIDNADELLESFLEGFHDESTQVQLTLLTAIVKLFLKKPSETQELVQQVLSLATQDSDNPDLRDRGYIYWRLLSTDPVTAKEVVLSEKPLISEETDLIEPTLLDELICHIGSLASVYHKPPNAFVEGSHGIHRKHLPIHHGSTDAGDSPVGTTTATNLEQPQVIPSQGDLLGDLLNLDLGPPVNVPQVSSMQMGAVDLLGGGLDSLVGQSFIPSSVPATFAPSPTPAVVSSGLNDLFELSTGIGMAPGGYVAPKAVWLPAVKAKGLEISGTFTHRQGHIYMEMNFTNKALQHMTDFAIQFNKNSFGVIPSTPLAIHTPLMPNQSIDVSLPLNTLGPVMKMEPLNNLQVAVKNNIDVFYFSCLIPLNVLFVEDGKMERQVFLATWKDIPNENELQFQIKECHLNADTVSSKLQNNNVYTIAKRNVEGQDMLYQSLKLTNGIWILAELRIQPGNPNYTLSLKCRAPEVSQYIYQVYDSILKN
SMILES,percent of DMSO control GFP [1],GFP response vs DMSO [2],percent response of DMSO control [3],GFP response vs DMSO [4],"GFP response, % of DMSO [5]",double positive events [6] [%],vesicle binding response [6],inhibition [7],superoxide response (% of plate) [8],aptamer binding inhibition [9],response [10],inhibition [11],response [12],binding (% of control) [13],efflux inhibition (fraction of control) [14],inhibition [15],differentiation response [16]
NS(=O)(=O)c1ccc(CNC(=O)c2cc(-c3ccccc3)nc3ccccc23)cc1,98.8% (inactive),109% (inactive),104% (inactive),95.3% (inactive),97.5% (inactive),59.3,220% (inactive),-7.72% (inactive),104% (inactive),2% (inactive),-8.54% (inactive),16% (inactive),-3.46% (inactive),98% (inactive),-0.1 (inactive),1% (inactive),5.13% (inactive)
COc1cc(SC)ccc1C(=O)NC(C)C,102% (inactive),101% (inactive),99.6% (inactive),101% (inactive),94.9% (inactive),58.7,171% (inactive),-9.98% (inactive),97.8% (inactive),-1% (inactive),-0.58% (inactive),-4.67% (inactive),1.52% (inactive),101% (inactive),-0.13 (inactive),6% (inactive),-21.6% (inactive)
CCOc1ccc2oc(-c3ccccc3)c(C(=O)O)c2c1,97.8% (inactive),108% (inactive),100% (inactive),110% (inactive),105% (inactive),65.1,204% (inactive),5.69% (inactive),102% (inactive),6% (inactive),-17.2% (inactive),7.05% (inactive),1.4% (inactive),101% (inactive),-0.04 (inactive),9% (inactive),1.91% (inactive)
CN1CC2CCCC3(C1)C(=O)NC1(CCCCC1)N=C23 (stereo not drawn),105% (inactive),105% (inactive),111% (inactive),97.3% (inactive),107% (inactive),58.9,281% (inactive),3.7% (inactive),103% (inactive),1% (inactive),-7.22% (inactive),-5.67% (inactive),3.54% (inactive),99% (inactive),-0.26 (inactive),1% (inactive),-6.6% (inactive)
Cc1cccc(C)c1NC(=O)C1CCCCN1C (stereo not drawn),102% (inactive),104% (inactive),97.8% (inactive),90.1% (inactive),97% (inactive),62.6,92.5% (inactive),-4.6% (inactive),104% (inactive),5% (inactive),10.4% (inactive),15.4% (inactive),0.17% (inactive),98.2% (inactive),-0.01 (inactive),1% (inactive),-1.71% (inactive)
COc1ccc(OC)c(NC2=C(Cl)C(=O)N(Cc3ccccc3)C2=O)c1,104% (inactive),105% (inactive),103% (inactive),103% (inactive),99.8% (inactive),59.3,98% (inactive),4.27% (inactive),99.4% (inactive),0% (inactive),3% (inactive),5.66% (inactive),2.16% (inactive),107% (inactive),-0.075 (inactive),0% (inactive),-11.9% (inactive)
Cc1ccc(SCC(=O)Nc2nccs2)cc1,101% (inactive),105% (inactive),98.6% (inactive),120% (inactive),99.7% (inactive),60.5,4850% (inactive),6.4% (inactive),110% (inactive),4% (inactive),-0.63% (inactive),-4.67% (inactive),-0.83% (inactive),95.3% (inactive),-0.24 (inactive),4% (inactive),-2.4% (inactive)
Cn1c(Oc2ccc3c(c2)OCO3)nc2c1c(=O)n(Cc1ccccc1)c(=O)n2C,98.7% (inactive),102% (inactive),94.4% (inactive),104% (inactive),109% (inactive),60.5,189% (inactive),-5.38% (inactive),116% (inactive),8% (inactive),-26.9% (inactive),3.83% (inactive),-0.9% (inactive),97.8% (inactive),0.04 (inactive),5% (inactive),-4.99% (inactive)
Cc1cccc2c1CC(C)(C)N/C2=C\C(N)=O,98.7% (inactive),102% (inactive),91.8% (inactive),103% (inactive),104% (inactive),63.7,148% (inactive),-217% (inactive),99% (inactive),0% (inactive),-10.2% (inactive),10.1% (inactive),-3.68% (inactive),113% (inactive),0.04 (inactive),-25% (inactive),-12.9% (inactive)
